This is a sample that favours compounds with a hit; in the whole collection about 9% have one here.
IMPase inh = cell-permeable inhibitors of inositol monophosphatase (IMPase); CHO-M1 cells, IP1 accumulation, HTRF TR-FRET ratio; 120,000 tested, under 10 active; inhibition (IP1 accumulation), % at 46.1 µM; AID 901; active = well fitted curve in the direction sought with a large enough effect in the signal ratio, not every such curve was filed as active; inconclusive = small, poorly fitted or top-dose-only effect, or a change in a side signal; inactive = no such curve, though single readings can be large or run the other way; the % refers to the signal ratio;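 note: cells stimulated with carbachol in lithium chloride buffer; plate controls were DMSO basal wells for no effect and reference inhibitor wells for full effect; higher means more IMPase inhibition seen as more IP1 and lower FRET ratio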
Target sequence (P97697 whole entry, looked up): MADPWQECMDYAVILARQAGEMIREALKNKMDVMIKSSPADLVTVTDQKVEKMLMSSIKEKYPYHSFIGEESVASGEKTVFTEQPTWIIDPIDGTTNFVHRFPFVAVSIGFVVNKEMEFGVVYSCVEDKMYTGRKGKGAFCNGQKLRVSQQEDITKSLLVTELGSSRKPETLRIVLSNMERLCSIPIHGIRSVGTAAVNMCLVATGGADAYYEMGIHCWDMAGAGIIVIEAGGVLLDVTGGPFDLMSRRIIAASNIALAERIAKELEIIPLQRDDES
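CHO-M1 cells (CHO stably expressing M1 receptor), compound up to 46 uM final, stimulated with carbachol (50 uM as added) in buffer with 50mM LiCl, pH 7.4, 30 min at 37C. Cytosolic IP1 read by TR-FRET; AC50 from Hill fits.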
ALDH1A1 inh = ALDH1A1 (human) enzyme inhibition | P00352 | Purified ALDH1A1, NADH fluorescence, propionaldehyde substrate | Potency, µM (titrated, usually from 75.3 µM), without a hit: top-dose activity, negative = inhibition, usual class: inhibitors | 7.3% of 220,000 active | AID 1030;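 note: potency is the fitted concentration of half-maximal effect; plate controls were no enzyme wells and a reference inhibitor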
HPGD inh = blocks human HPGD enzyme activity; purified HPGD, NADH fluorescence kinetic, PGE2 substrate; Potency, µM, inactives show top-dose activity change, negative = inhibition, hits mostly inhibitors; 4.3% of 150,000 active; AID 894; note: potency is the fitted concentration of half-maximal effect
Target sequence (P15428 whole entry, looked up): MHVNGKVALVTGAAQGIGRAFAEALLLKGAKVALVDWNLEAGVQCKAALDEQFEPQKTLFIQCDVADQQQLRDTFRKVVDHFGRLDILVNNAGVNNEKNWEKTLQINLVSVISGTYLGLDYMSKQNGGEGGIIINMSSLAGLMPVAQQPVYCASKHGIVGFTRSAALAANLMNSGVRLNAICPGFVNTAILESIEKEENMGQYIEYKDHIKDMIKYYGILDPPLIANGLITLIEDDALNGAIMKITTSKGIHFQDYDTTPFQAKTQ
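NADH formation kinetics: reaction with 30 uM PGE2 and 1 mM NAD+ (final), 20 nM enzyme, Tris-HCl pH 8 with Tween 20, after 15 min compound preincubation at room temperature. Fluorescence change, last versus first of five reads.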
Active calls of the source: *; ? = inconclusive; . = no result shown; ! = not confirmed by another sample; [ ] = another dose, or the depositor's remark. Unless noted, calls come from the whole dose curve; as a rule, active = well fitted inhibition curve with a large enough effect (not every such curve was filed as active); inconclusive = small, poorly fitted or top-dose-only effect, or another doubt; inactive = no such curve, though single readings can be large or run the other way. Unless noted, % is set by controls: 0 for no effect and ±100 for the full control effect.

SMILES	IMPase inh	ALDH1A1 inh	HPGD inh
C[C@@]12C=CC(=O)C=C1CCC1C2CC[C@]2(C)C(=O)CCC12 (stereo not given in full)	.	3.0%	-0.7%
O=C1/C(=C/c2ccc3c(c2)OCO3)N2CCC1CC2	-1.2	?	?
c1ccc(CN2CCCC3(CCNCC3)C2)cc1	.	9.7%	-7.7%
CC(=O)[O][Hg][c]1ccccc1	.	0.631µM*	0.251µM*
C[C@@]12CC[C@H]3[C@@H](CC[C@@H]4C[C@H](O)CC[C@]43C)[C@H]1CC[C@H]2O	3.0	.	.
CCOc1ccc2nc(N=Nc3c(O)[nH]c(=S)[nH]c3=O)sc2c1	.	-1.7%	.
CCCCCCCC(=O)OCC(COC(=O)CCCCCCC)OC(=O)CCCCCCC	.	?	-5.8%
COc1nc2ccccc2c(=O)n1-c1ccc(Cl)cc1	.	4.3%	-9.5%
C[C@H](NC(C)(C)C)C(=O)c1cccc(Cl)c1	0.6[20.6 µM]	?	-3.3%
Ic1c(C2=CCCCC2)[se]c2ccccc12	.	-0.4%	-2.4%
CN=C=S	.	?	-2.0%
CC[n+]1c(-c2ccccc2)c2cc(N)ccc2c2ccc(N)cc21	.	-7.9%	35.5µM*!
CCCCCC1CC(CC(=O)NC(=S)Nc2ccc([N+](=O)[O-])cc2)C(=O)O1 (stereo not given)	7.8	10µM*	-7.6%
CN1C(=O)COc2c(C(=O)N[C@@H]3CN4CCC3CC4)cc(Cl)cc21	1.2	7.5%	1.1%
CC(=O)c1ccc(Oc2ccc(C(=O)c3ccc(C)c(C)c3)cc2[N+](=O)[O-])cc1	.	0.794µM*	7.08µM*
CN(C)c1ccc(/C=C2/C(=O)NC(=O)N(Cc3ccco3)C2=O)cc1	.	1µM*	10µM*
CN1CCN(c2cc([N+](=O)[O-])ccc2Cl)CC1	.	6.3%	.
Oc1c(Br)cc(Br)cc1Oc1ccc(Br)cc1Br	.	-0.5%	7.08µM*
Cn1cccc1/C=C1\C(=O)NC(=O)N(CCC2=CCCCC2)C1=O	-9.6	?	-13.3%
C[C@]1(O)CC[C@H]2[C@@H]3[C@@H](O)CC4=CC(=O)CC[C@@]4(C)[C@H]3CC[C@]21C	.	20.2%[13.5 µM]	-3.4%
C=C/C(=C/C(=O)C[C@H](C)C[C@@H](C)CC[C@H](O)[C@H](C)C(=O)C[C@@H](O)[C@H](C)[C@@H](C)OC(=O)C[C@@H](O)C1=C(C)C(=O)OC1=O)CC	.	?	2.82µM*
Cc1cc(/C=C2\C(=O)NC(=O)N(Cc3ccccc3)C2=O)c(C)n1C1CC1	.	-8.8%	.
CN1CCc2cc3c(cc2[C@@H]1[C@@H]1OC(=O)c2c1ccc1c2OCO1)OCO3	-13.6[20.6 µM]	6.5%[20.9 µM]	-0.6%
Oc1ccc(Cl)cc1Cc1ccccc1	.	-4.7%	10µM*
O=C(c1csnn1)N1CCC2(CC1)CN(Cc1ccncc1)C2	.	-12.6%	-5.9%
SMILES	IMPase inh	ALDH1A1 inh	HPGD inh
O=C(Nc1ccccc1)N1CC2(CCN(C(=O)Oc3ccccc3)CC2)C1	.	?	1.5%
O=C1CN=C(c2cccs2)c2c(sc3c2CCCC3)N1	-0.8	?	?
COC(=O)[C@@H]1C[C@H]2CC[C@H](O)C[C@H]2N1CC1CC1	.	9.2%	-8.7%
O=C(Nc1ccc(Cl)cc1C(=O)c1ccccc1)c1ccco1	14.1	-10.3%	-9.6%
C(=NCCN1CCOCC1)=NC1CCCCC1	.	7.1%[13.5 µM]	-4.5%
Cc1cc(C)cc(N2C(=O)NC(=O)/C(=C\c3cccn3-c3ccc(Cl)cc3)C2=O)c1	-4.7	?	?
[O-][Br+2]([O-])O	.	?	-7.7%
C[C@]12C=CC(=O)C=C1CCC1C2=CC[C@]2(C)[C@@H](C(=O)CN3CCN(c4cc(N5CCCC5)nc(N5CCCC5)n4)CC3)CC[C@@H]12 (stereo not given in full)	.	?	-18.3%
Cn1ccnc1P(=S)(c1nccn1C)N1CCOCC1	1.7	28.2µM*	25.1µM*
COc1ccc(CCNCc2cccc(C(F)(F)F)c2)cc1OC	.	-7.5%	.
O=C(c1csnn1)N1CCC[C@@]2(CCN(Cc3ccncc3)C2)C1	.	?	4.2%
COc1cc(-c2ccc(N)c(OC)c2)ccc1N	.	?	-18.1%
CN(N=O)c1ccc(O)c(O)c1	6.9	15.8µM*	8.91µM*
Cc1ncsc1CCOC(=O)c1ccc([N+](=O)[O-])cc1	-1.6	-9.0%	-16.9%
CC(=O)C(Sc1ncnc2c1nnn2-c1ccc(F)cc1)C(=O)N(C)C (stereo not given)	4.0	2.51µM*	11.2µM*
O=C(O)c1cc(O)c(O)c(O)c1	.	2µM*	7.08µM*!
CN=C=O	.	-1.0%	-10.8%
C/C=C\c1ccc(OC)cc1	.	-5.1%	-0.4%
C=C[C@]12CN(C)[C@H]3C1[C@@]1(C(=O)Nc4ccccc41)[C@H]1C[C@H]2[C@H]3CO1	7.5[20.6 µM]	6.3%[20.9 µM]	-4.5%
C[C@@H]1CC[C@H]2[C@@H](C)C(=O)O[C@@H]3OC4(C)CC[C@@H]1C32OO4 (stereo not given in full)	.	3.3%	-3.1%
Cc1ccc(N=C=O)cc1N=C=O	.	-1.9%	-3.4%
COc1ccc(-n2c(-c3ccc(C)cc3)nc3ccccc3c2=O)cc1	.	7.94µM*	.
CN1C(=O)/C(=C\N2CCc3ccccc32)C(=O)NC1=S	.	?	-12.8%
CC[C@H](C)[C@H](NC(=O)[C@@H]1CCCN1C(=O)[C@H](CCC(=O)O)NC(=O)[C@@H](NC(=O)[C@H](Cc1ccccc1)NC(=O)[C@@H]1CCCN1C(=O)[C@@H](N)Cc1ccc(O)cc1)C(C)C)C(=O)O	.	-2.4%	.
C[C@H]1C2C=C[C@H]1[C@@H](C(=O)O)[C@@H]2c1c2ccc(=O)c(O)c-2oc2c(O)c(O)ccc12	.	-4.1%[13.5 µM]	3.55µM*
SMILES	IMPase inh	ALDH1A1 inh	HPGD inh
O=C(Nc1nnc(SCc2ccccc2Cl)s1)C1COc2ccccc2O1 (stereo not given)	-1.5	?	15.8µM*
CCCC[N+]1(C)[C@@H]2CC(OC(=O)[C@@H](CO)c3ccccc3)C[C@H]1[C@H]1O[C@H]12 (stereo not given in full)	18.9	.	.
O=C1NC(=S)NC(=O)C1C/C=C/c1ccccc1	-6.9	28.2µM*	10µM*
CCOC(=O)C(O)(c1ccc(NC(=S)NC(=O)c2ccc(Cl)cc2Cl)cc1)C(F)(F)F (stereo not given)	.	8.91µM*	-21.5%
CCCCCCn1c(O)c(C=Nc2c(C)n(C)n(-c3ccccc3)c2=O)c(=O)[nH]c1=O	10.4	?	?
COC(=O)C(O)(c1ccc(NC(=S)NC(=O)c2ccc(Cl)cc2Cl)cc1)C(F)(F)F (stereo not given)	.	?	-8.0%
COc1ccc(C(=O)OC2C[C@H]3CC[C@@H](C2)N3C)cc1OC (stereo not given in full)	-3.5[20.6 µM]	-11.5%[20.9 µM]	-1.8%
Cc1ccc(NC(=S)NCC2CCCO2)cc1 (stereo not given)	2.7	-13.0%	25.1µM*

From PubChem
